This note sets out measurements from PubChem BioAssay (NCI).

Some test systems named below: DU-145 prostate; K-562 leukemia; MALME-3M melanoma; MDA-MB-231 breast; RXF 393 renal; SF-268 CNS; SF-295 CNS; SF-539 CNS; UACC-257 melanoma; HCT-15 colon; HT29 colon; SNB-75 CNS; SNB-19 CNS; U251 CNS; PC-3 prostate; SK-MEL-5 melanoma; UACC-62 melanoma; LOX IMVI melanoma; SK-MEL-28 melanoma.
Holding throughout (test): NCI-60 one-dose screen, 48 h (100 = growth as untreated, 0 = no growth, -100 = all killed)
Settings in all cases: 10 µM unless noted

Molecules are shown by their SMILES. The panel holds about 83,000 compounds, 20% with a hit somewhere; the sample as a whole holds those more often.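 96-well plates, one dose, 48 hours. Percent growth reported; active if below 10.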 Unmarked numbers belong to inactive results. The source made the active and inactive calls.

For `Cc1ccc(C2=C/C(=C/c3ccc(Br)cc3)C(=O)N2CCc2ccc(S(N)(=O)=O)cc2)cc1`, the growth in the assay with DU-145 prostate is 104%; in the assay on K-562 leukemia it was 88.6%; in the assay on MALME-3M melanoma, 93.4%; in the assay with MDA-MB-231 breast, 90.4%; in the assay on RXF 393 renal it was 90%; in the assay with SF-268 CNS it was 87.6%. In addition, the growth in the assay with SF-295 CNS is 101%; with SF-539 CNS, 97.4%; in the assay with UACC-257 melanoma it was 101%; in the assay on HCT-15 colon, 99.8%; with HT29 colon, 106%; in the assay on SNB-75 CNS, 60.9%. The growth in the assay on SNB-19 CNS is 89.7%; in the assay with U251 CNS, 95.5%; in the assay with PC-3 prostate, 88%; in the assay on SK-MEL-5 melanoma it was 94.7%; with UACC-62 melanoma, 78.7%; in the assay on LOX IMVI melanoma, 99.6%. Besides, the growth with SK-MEL-28 melanoma is 104%.

For the compound `CC[C@@](C)(NC(=O)[C@H](C)NC(=O)CCNC(=O)C(C)(C)NC(=O)[C@H](C)NC(=O)[C@@H]1CCCN1C(=O)[C@@](C)(CC)NC(=O)[C@H](Cc1ccccc1)NC(=O)C1CCCN1C(=O)C(C)(C)NC(=O)C1CCCN1C(=O)C(C)(C)NC(C)=O)C(=O)NCCC(=O)N[C@@H](CC(C)C)C(=O)NC(C)(C)C(=O)NCCC(=O)N[C@@H](CC(C)C)C(=O)NC(C)(C)C(=O)NC(C)(C)C(=O)N[C@@H](CC(C)C)C(=O)NCCC(=O)NCO` (some centres undefined), the growth in the assay on DU-145 prostate was -100% (active); in the assay with K-562 leukemia, -60.9% (active); in the assay with MALME-3M melanoma, -84.9% (active); in the assay on MDA-MB-231 breast it was -88.5% (active); in the assay with RXF 393 renal, -97.5% (active); with SF-268 CNS, -96.8% (active). Besides, the growth in the assay on SF-295 CNS is -98.6% (active); with SF-539 CNS, -90% (active); in the assay on UACC-257 melanoma, -95.2% (active); in the assay with HT29 colon, -70.8% (active); in the assay with SNB-75 CNS, -96.4% (active); in the assay with SNB-19 CNS, -87.2% (active). Also, the growth with U251 CNS was -99.1% (active); in the assay with PC-3 prostate it was -94.6% (active); in the assay on SK-MEL-5 melanoma, -100% (active); in the assay with UACC-62 melanoma, -75.3% (active); in the assay on LOX IMVI melanoma, -100% (active); in the assay on SK-MEL-28 melanoma, -84.1% (active).

Consider `CCOC(=O)c1nn(C2CCCCO2)c2ccc(NC(=O)Cn3nnc4ccccc43)cc12` (centres undefined), for which the growth in the assay on DU-145 prostate was 104%; in the assay with K-562 leukemia, 91.3%; in the assay with MALME-3M melanoma, 105%; in the assay on MDA-MB-231 breast, 96.4%; in the assay with RXF 393 renal it was 125%; in the assay with SF-268 CNS it was 101%. Also, the growth with SF-295 CNS was 99.3%; in the assay on SF-539 CNS it was 100%; in the assay on UACC-257 melanoma, 100%; in the assay with HCT-15 colon, 95.9%; in the assay on HT29 colon it was 115%; in the assay on SNB-75 CNS it was 78.6%. For the same compound, the growth with SNB-19 CNS was 86.5%; in the assay on U251 CNS it was 96.4%; in the assay on PC-3 prostate, 110%; in the assay with SK-MEL-5 melanoma, 99.1%; in the assay on UACC-62 melanoma, 99.9%; with LOX IMVI melanoma it was 96.5%. Also, the growth in the assay on SK-MEL-28 melanoma is 106%.

Regarding `COCCCNc1nc(NC(=O)c2cc(Br)cc(C(F)(F)F)c2)cc(-c2cccnc2)n1`, the growth was 100% in the assay with DU-145 prostate; 73.3% in the assay with K-562 leukemia; 99.7% in the assay on MALME-3M melanoma; 75.8% with MDA-MB-231 breast; 103% with RXF 393 renal; 90.5% with SF-268 CNS. The growth with SF-295 CNS is 89.2%; in the assay with SF-539 CNS, 94%; in the assay on UACC-257 melanoma, 91%; in the assay on HCT-15 colon, 85.9%; in the assay on HT29 colon, 83.7%; in the assay with SNB-75 CNS it was 115%. In addition, the growth is 95.9% with SNB-19 CNS; 85.9% in the assay on U251 CNS; 70.6% with PC-3 prostate; 70.6% in the assay on SK-MEL-5 melanoma; 90.5% in the assay on UACC-62 melanoma; 104% with LOX IMVI melanoma. Also, the growth with SK-MEL-28 melanoma was 98.6%.

`CC1Cc2ccc(OCCN(C)C)cc2C1=O` (centres undefined): the growth is 107% with DU-145 prostate; 100% in the assay with K-562 leukemia; 108% with MALME-3M melanoma; 112% in the assay on MDA-MB-231 breast; 110% in the assay with RXF 393 renal; 103% in the assay with SF-268 CNS. For the same compound, the growth in the assay on SF-295 CNS is 99.6%; in the assay with SF-539 CNS, 99.5%; with UACC-257 melanoma, 80%; in the assay on HT29 colon it was 98.5%; with SNB-75 CNS, 98%; in the assay on SNB-19 CNS it was 106%. In addition, the growth in the assay on U251 CNS is 89.5%; with PC-3 prostate, 89.9%; in the assay on SK-MEL-5 melanoma it was 91.6%; with UACC-62 melanoma it was 105%; in the assay on LOX IMVI melanoma, 96.4%; with SK-MEL-28 melanoma it was 103%.

Consider `C/C=C/C1OC23CCCCC2C(C#N)(C(=N)O3)C1(C#N)C#N` (centres undefined), for which the growth in the assay on DU-145 prostate is 95.1%; in the assay with K-562 leukemia, 94.7%; in the assay on MALME-3M melanoma, 99%; in the assay on MDA-MB-231 breast it was 110%; with RXF 393 renal, 116%; with SF-268 CNS, 97.6%. Also, the growth was 110% in the assay on SF-295 CNS; 98.2% in the assay with SF-539 CNS; 93.3% in the assay with UACC-257 melanoma; 85% in the assay on HCT-15 colon; 109% in the assay with HT29 colon; 85.9% in the assay with SNB-75 CNS. In addition, the growth in the assay with SNB-19 CNS is 101%; in the assay with U251 CNS, 102%; in the assay on PC-3 prostate, 98.1%; in the assay on SK-MEL-5 melanoma it was 99.1%; in the assay on LOX IMVI melanoma, 81.9%; with SK-MEL-28 melanoma, 109%.

`CCN(CC)CCCOc1ccc2c(c1)O/C(=C\c1cccc(OC)c1)C2=O`: the growth in the assay on DU-145 prostate was 86.8%; in the assay with K-562 leukemia it was 21.5%; with MALME-3M melanoma, 90.5%; in the assay on MDA-MB-231 breast, 87.1%; in the assay with RXF 393 renal it was 85.6%; in the assay on SF-268 CNS, 86.1%. The growth was 93.4% in the assay with SF-295 CNS; 86.7% in the assay on SF-539 CNS; 100% in the assay on UACC-257 melanoma; 53.5% with HCT-15 colon; 50.2% in the assay on HT29 colon; 71.8% in the assay with SNB-75 CNS. For the same compound, the growth in the assay with SNB-19 CNS is 92.6%; in the assay on U251 CNS, 76.7%; with PC-3 prostate, 94.6%; in the assay on SK-MEL-5 melanoma, 91.2%; with UACC-62 melanoma it was 95.6%; in the assay with LOX IMVI melanoma, 70.7%. Further, the growth with SK-MEL-28 melanoma is 101%.

For `C=CCCC1(C)NC(=O)NC1=O` (centres undefined), the growth in the assay with DU-145 prostate was 102%; with K-562 leukemia it was 83.3%; in the assay with MALME-3M melanoma, 111%; in the assay with MDA-MB-231 breast it was 101%; with RXF 393 renal, 121%; with SF-268 CNS, 98%. The growth with SF-295 CNS was 95.7%; in the assay with SF-539 CNS, 104%; with UACC-257 melanoma it was 104%; in the assay on HCT-15 colon, 105%; with HT29 colon, 93.2%; in the assay on SNB-75 CNS, 89.3%. Moreover, the growth with SNB-19 CNS is 99.6%; in the assay with U251 CNS it was 103%; in the assay on PC-3 prostate, 86.5%; with SK-MEL-5 melanoma, 104%; in the assay with UACC-62 melanoma, 99.2%; in the assay with LOX IMVI melanoma, 93.7%. In the assay with SK-MEL-28 melanoma, the growth is 106%.
